# Measurements published in PubChem BioAssay AID1159580 (chemical genetic matrix, 2015).
# “And” between values parts separate entries of the source, which are not always exact repeats. Equal entries are not always repeated. In all, about 5,500 compounds went through this assay and about 2,000 (36%) were called active. Roughly 18% stayed inconclusive and do not appear here. Rule as the data show it: active = normalized growth mostly below about 0.91 (no sharp cut-off); inconclusive = no clear call, values can overlap the other calls; inactive = mostly above about 0.92. The list shows a part of the results.
# Experiment: chemical genetic growth profiling, strain panel (AID 1159580);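 also: tested at 20 µM; growth read once vehicle control cultures reached saturation at 30 °C; 1 = growth at the plate median or of vehicle wells; lower values mean less growth of the strain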
# Settings: S. cerevisiae deletion strains, growth OD
# [1] = locus YAL013W, strain DEP1, stronger effect = lower value
# [2] = locus YDR150W, strain NUM1, stronger effect = lower value
# [3] = locus YGR078C, strain PAC10, stronger effect = lower value
# [4] = locus YMR263W, strain SAP30, stronger effect = lower value
# [5] = locus YPL055C, strain LGE1, stronger effect = lower value
# [6] = locus YPL241C, strain CIN2, stronger effect = lower value
# [7] = locus YBR229C, strain ROT2, stronger effect = lower value
# [8] = locus YDL101C, strain DUN1, stronger effect = lower value
# [9] = locus YEL061C, strain CIN8, stronger effect = lower value
# [10] = locus YHR030C, strain SLT2, stronger effect = lower value
# [11] = locus YHR087W, strain rtc3, stronger effect = lower value
# [12] = locus YJR043C, strain POL32, stronger effect = lower value
# [13] = locus YJR075W, strain HOC1, stronger effect = lower value
# [14] = locus YLR039C, strain RIC1, stronger effect = lower value
# [15] = locus YLR058C, strain SHM2 (second series), stronger effect = lower value
# [16] = locus YLR085C, strain ARP6, stronger effect = lower value
# [17] = locus YLR262C, strain YPT6, stronger effect = lower value
# [18] = locus YML094W, strain GIM5, stronger effect = lower value
# [19] = locus YMR219W, strain ESC1, stronger effect = lower value
# [20] = locus YNL153C, strain GIM3, stronger effect = lower value
# [21] = locus YNL298W, strain CLA4 (second series), stronger effect = lower value
# [22] = locus YNL322C, strain KRE1, stronger effect = lower value
# [23] = locus YNR030W, strain Alg12, stronger effect = lower value
# [24] = locus YPR135W, strain CTF4, stronger effect = lower value
smiles,measurement,setting,value
CNC(CC(=O)O)C(=O)O (configuration not stated),normalized growth,[1],1.02 (inactive)
same,normalized growth,"locus YAL040C, strain CLN3, stronger effect = lower value",1.02 (inactive)
same,normalized growth,"locus YCL061C, strain MRC1 (second series), stronger effect = lower value",1.02 (inactive)
same,normalized growth,[2],1.03 (inactive)
same,normalized growth,"locus YDR363W, strain ESC2, stronger effect = lower value",1 (inactive)
same,normalized growth,"locus YER002W, strain NOP16, stronger effect = lower value",1 (inactive)
same,normalized growth,[3],1.02 (inactive)
same,normalized growth,[4],1.01 (inactive)
same,normalized growth,"locus YMR307W, strain GAS1, stronger effect = lower value",1.02 (inactive)
same,normalized growth,"locus YNL175C, strain NOP13, stronger effect = lower value",1.01 (inactive)
same,normalized growth,"locus YNL197C, strain WHI3, stronger effect = lower value",1 (inactive)
same,normalized growth,"locus YNL224C, strain SQS1, stronger effect = lower value",1.01 (inactive)
same,normalized growth,"locus YOR083W, strain WHI5 (second series), stronger effect = lower value",1.05 (inactive)
same,normalized growth,[5],1.02 (inactive)
same,normalized growth,[6],1.03 (inactive)
CCOC(=O)CC(=O)Nc1scc(C)c1C(=O)OCC,normalized growth,[1],0.988 (inactive)
same,normalized growth,[7],0.977 (inactive)
same,normalized growth,[8],0.97 (inactive)
same,normalized growth,"locus YDL134C, strain PPH21, stronger effect = lower value",0.923 (inactive)
same,normalized growth,[2],0.995 (inactive)
same,normalized growth,[9],0.943 (inactive)
same,normalized growth,[3],0.947 (inactive)
same,normalized growth,[10],0.906 (inactive)
same,normalized growth,[11],0.924 (inactive)
same,normalized growth,"locus YJL187C, strain SWE1, stronger effect = lower value",0.958 (inactive)
same,normalized growth,[12],0.979 (inactive)
same,normalized growth,[13],0.951 (inactive)
same,normalized growth,"locus YKL190W, strain CNB1, stronger effect = lower value",0.97 (inactive)
same,normalized growth,[14],0.987 (inactive)
same,normalized growth,[15],0.98 (inactive)
same,normalized growth,[16],0.872 (inactive)
same,normalized growth,[17],0.994 (inactive)
same,normalized growth,[18],0.933 (inactive)
same,normalized growth,[19],0.968 (inactive)
same,normalized growth,[4],0.984 (inactive)
same,normalized growth,"locus YNL128W, strain TEP1, stronger effect = lower value",0.98 (inactive)
same,normalized growth,[20],0.969 (inactive)
same,normalized growth,[21],0.934 (inactive)
same,normalized growth,[22],0.957 (inactive)
same,normalized growth,[23],0.924 (inactive)
same,normalized growth,[5],0.968 (inactive)
same,normalized growth,[6],0.936 (inactive)
same,normalized growth,[24],1.14 (inactive)
CCOC(=O)c1c(N=Cc2cc(Br)c(Br)cc2O)sc2c1CCCC2,normalized growth,[1],0.131 (active)
same,normalized growth,"locus YAR019C, strain CDC15, stronger effect = lower value",0.975 (inactive)
same,normalized growth,"locus YBL105C, strain PKC1, stronger effect = lower value",0.97 (inactive)
same,normalized growth,"locus YBR135W, strain CKS1, stronger effect = lower value",0.968 (inactive)
same,normalized growth,"locus YBR136W, strain MEC1, stronger effect = lower value",0.97 (inactive)
same,normalized growth,"locus YBR160W, strain CDC28, stronger effect = lower value",0.976 (inactive)
same,normalized growth,[7],0.542 (active)
same,normalized growth,"locus YDL017W, strain CDC7, stronger effect = lower value",0.976 (inactive)
same,normalized growth,"locus YDL028C, strain MPS1, stronger effect = lower value",0.956 (inactive)
same,normalized growth,[8],0.963 (inactive) and 0.697 (active)
same,normalized growth,"locus YDL108W, strain KIN28, stronger effect = lower value",0.959 (inactive)
same,normalized growth,"locus YDL132W, strain cdc53, stronger effect = lower value",0.964 (inactive)
same,normalized growth,"locus YDL214C, strain PRR2, stronger effect = lower value",0.667 (active)
same,normalized growth,"locus YDR052C, strain DBF4, stronger effect = lower value",0.971 (inactive)
same,normalized growth,"locus YDR054C, strain cdc34, stronger effect = lower value",0.97 (inactive)
same,normalized growth,"locus YDR226W, strain ADK1, stronger effect = lower value",0.975 (inactive)
same,normalized growth,"locus YDR477W, strain SNF1, stronger effect = lower value",0.595 (active)
same,normalized growth,[9],0.265 (active)
same,normalized growth,"locus YER123W, strain YCK3, stronger effect = lower value",0.541 (active)
same,normalized growth,"locus YER133W, strain GLC7, stronger effect = lower value",0.696 (active)
same,normalized growth,"locus YFL009W, strain cdc4, stronger effect = lower value",0.983 (inactive)
same,normalized growth,"locus YFL029C, strain CAK1, stronger effect = lower value",0.977 (inactive)
same,normalized growth,"locus YFR003C, strain YPI1, stronger effect = lower value",0.961 (inactive)
same,normalized growth,"locus YFR019W, strain FAB1, stronger effect = lower value",0.804 (inactive)
same,normalized growth,"locus YFR028C, strain CDC14, stronger effect = lower value",0.982 (inactive)
same,normalized growth,"locus YGR040W, strain KSS1, stronger effect = lower value",0.612 (active)
same,normalized growth,"locus YGR052W, strain FMP48, stronger effect = lower value",0.45 (active)
same,normalized growth,[3],0.241 (active)
same,normalized growth,"locus YGR092W, strain DBF2, stronger effect = lower value",0.173 (active)
same,normalized growth,"locus YGR229C, strain SMI1, stronger effect = lower value",0.969 (inactive)
same,normalized growth,[10],0.211 (active) and 0.239 (active)
same,normalized growth,"locus YHR079C, strain IRE1, stronger effect = lower value",0.262 (active)
same,normalized growth,"locus YHR082C, strain KSP1, stronger effect = lower value",0.368 (active)
same,normalized growth,[11],0.554 (active)
same,normalized growth,"locus YHR205W, strain SCH9, stronger effect = lower value",0.458 (active)
same,normalized growth,"locus YIL147C, strain SLN1, stronger effect = lower value",0.96 (inactive)
same,normalized growth,"locus YJL095W, strain BCK1, stronger effect = lower value",0.314 (active)
same,normalized growth,"locus YJL128C, strain PBS2, stronger effect = lower value",0.959 (inactive)
same,normalized growth,"locus YJL157C, strain FAR1, stronger effect = lower value",0.589 (active)
same,normalized growth,"locus YJR016C, strain ILV3, stronger effect = lower value",0.968 (inactive)
same,normalized growth,[12],0.318 (active)
same,normalized growth,"locus YJR066W, strain TOR1 (second series), stronger effect = lower value",0.724 (inactive)
same,normalized growth,"locus YJR066W, strain TOR1, stronger effect = lower value",0.38 (active)
same,normalized growth,[13],0.769 (active)
same,normalized growth,"locus YKL048C, strain ELM1, stronger effect = lower value",0.629 (active)
same,normalized growth,"locus YKL067W, strain YNK1, stronger effect = lower value",0.674 (active)
same,normalized growth,"locus YKL101W, strain HSL1, stronger effect = lower value",0.555 (active)
same,normalized growth,"locus YKL193C, strain SDS22, stronger effect = lower value",0.964 (inactive)
same,normalized growth,"locus YKL203C, strain TOR2, stronger effect = lower value",0.614 (active)
same,normalized growth,[14],0.164 (active)
same,normalized growth,[15],0.916 (active)
same,normalized growth,[16],0.118 (active)
same,normalized growth,"locus YLR113W, strain HOG1, stronger effect = lower value",0.475 (active)
same,normalized growth,"locus YLR133W, strain CKI1, stronger effect = lower value",0.608 (active)
same,normalized growth,[17],0.17 (active)
same,normalized growth,"locus YLR403W, strain SFP1, stronger effect = lower value",0.525 (active)
same,normalized growth,"locus YML070W, strain DAK1, stronger effect = lower value",0.576 (active)
same,normalized growth,[18],0.442 (active)
same,normalized growth,"locus YMR001C, strain CDC5, stronger effect = lower value",0.975 (inactive)
same,normalized growth,"locus YMR205C, strain PFK2 (second series), stronger effect = lower value",0.635 (active)
same,normalized growth,[19],0.83 (active)
same,normalized growth,[4],0.162 (active)
same,normalized growth,"locus YMR277W, strain FCP1, stronger effect = lower value",0.968 (inactive)
same,normalized growth,"locus YNL006W, strain LST8, stronger effect = lower value",0.976 (inactive)
same,normalized growth,"locus YNL020C, strain ARK1, stronger effect = lower value",0.51 (active)
same,normalized growth,[20],0.511 (active)
same,normalized growth,"locus YNL161W, strain CBK1, stronger effect = lower value",0.981 (inactive)
same,normalized growth,"locus YNL183C, strain NPR1, stronger effect = lower value",0.468 (active)
same,normalized growth,"locus YNL207W, strain RIO2, stronger effect = lower value",0.969 (inactive)
same,normalized growth,"locus YNL222W, strain SSU72, stronger effect = lower value",0.974 (inactive)
same,normalized growth,[21],0.652 (active)
same,normalized growth,"locus YNL307C, strain MCK1 (second series), stronger effect = lower value",0.314 (active)
same,normalized growth,[22],0.714 (active)
same,normalized growth,[23],0.533 (active)
same,normalized growth,"locus YOL006C, strain TOP1, stronger effect = lower value",0.209 (active)
same,normalized growth,"locus YOL078W, strain AVO1, stronger effect = lower value",0.967 (inactive)
same,normalized growth,"locus YOL136C, strain PFK27, stronger effect = lower value",0.577 (active)
same,normalized growth,"locus YOR061W, strain CKA2, stronger effect = lower value",0.383 (active)
same,normalized growth,"locus YOR119C, strain RIO1, stronger effect = lower value",0.63 (active)
same,normalized growth,"locus YOR231W, strain MKK1, stronger effect = lower value",0.335 (active)
same,normalized growth,"locus YOR329C, strain SCD5, stronger effect = lower value",0.974 (inactive)
same,normalized growth,"locus YPL031C, strain PHO85, stronger effect = lower value",0.561 (active)
same,normalized growth,[5],0.113 (active)
same,normalized growth,"locus YPL153C, strain RAD53, stronger effect = lower value",0.511 (active)
same,normalized growth,"locus YPL204W, strain HRR25, stronger effect = lower value",0.575 (active)
same,normalized growth,"locus YPL209C, strain IPL1, stronger effect = lower value",0.975 (inactive)
same,normalized growth,[6],0.558 (active)
same,normalized growth,"locus YPL256C, strain CLN2, stronger effect = lower value",0.458 (active)
same,normalized growth,"locus YPR025C, strain CCL1, stronger effect = lower value",0.981 (inactive)
same,normalized growth,"locus YPR106W, strain ISR1, stronger effect = lower value",0.968 (inactive)
same,normalized growth,"locus YPR111W, strain DBF20, stronger effect = lower value",0.964 (inactive)
same,normalized growth,[24],0.635 (active)
same,normalized growth,"strain NNK1, stronger effect = lower value",0.96 (inactive)
same,normalized growth,"strain TSCII, stronger effect = lower value",0.971 (inactive)
